# Laboratory results reported in the supplement of paper PMC10498489.
# Hit rate of the full screen: of about 2,300 compounds, about 330 (14%) showed activity.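 Rule for the calls: active = median modified Z-score above 1.96; inactive = 1.96 or below.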 These entries were drawn from the full list.
# Test system: HepG2 Srxn1-GFP reporter cells (+30 nM CDDO-Me)
# Experiment: Srxn1-GFP intensity median modified Z-score relative to plate median; higher = stronger NRF2 / oxidative stress reporter activation, active = hit call of the paper
# Settings: 10 µM; exposure time: 24h
# Method in brief: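 The modified Z-score of GFP intensity was computed per plate, and the median over replicates is reported. HepG2 Srxn1-GFP BAC reporter cells in three replicate plates were treated for 24 h with compound at 10 μM plus an NRF2 activator at 30 nM (≤0.1% DMSO). Per-cell cytoplasmic GFP came from confocal images, excluding those with under 100 cells, and scaling used 1.4826 × median absolute deviation.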
row,SMILES,Srxn1-GFP intensity median modified Z-score
1,C[C@@H]1CC2C3CC=C4CC(=O)C=C[C@]4(C)[C@@]3(F)[C@@H](O)C[C@]2(C)[C@@]1(O)C(=O)COP(=O)(O)O (some centres not stated) [euspeclibcmpd2420],-0.794 (inactive)
2,O=C(OC[C@H]1O[C@H](OC(=O)c2cc(O)c(O)c(OC(=O)c3cc(O)c(O)c(O)c3)c2)[C@H](OC(=O)c2cc(O)c(O)c(OC(=O)c3cc(O)c(O)c(O)c3)c2)[C@@H](OC(=O)c2cc(O)c(O)c(OC(=O)c3cc(O)c(O)c(O)c3)c2)[C@@H]1OC(=O)c1cc(O)c(O)c(OC(=O)c2cc(O)c(O)c(O)c2)c1)c1cc(O)c(O)c(OC(=O)c2cc(O)c(O)c(O)c2)c1 [euspeclibcmpd649],8.09 (active)
3,O=C(O)/C=C/C=C/c1ccc2c(c1)OCO2 [euspeclibcmpd1736],-0.462 (inactive)
4,COc1cc([C@H]2Oc3cc(C4Oc5cc(O)cc(O)c5C(=O)C4O)ccc3O[C@@H]2CO)ccc1O (some centres not stated) [euspeclibcmpd2298],-0.00238 (inactive)
5,NC(COP(=O)(O)O)C(=O)O (configuration not stated) [euspeclibcmpd1153],-0.195 (inactive)
6,C[C@](N)(Cc1ccc(O)c(O)c1)C(=O)O [euspeclibcmpd194],-0.447 (inactive)
7,COc1ccc(-c2oc3c(CC=C(C)C)c(O[C@@H]4O[C@H](CO)[C@@H](O)[C@H](O)[C@H]4O)cc(O)c3c(=O)c2O[C@@H]2O[C@@H](C)[C@H](O)[C@@H](O)[C@H]2O)cc1 [euspeclibcmpd2338],0.366 (inactive)
8,CC(=O)NC(CC(C)C)C(=O)O (stereo not drawn) [euspeclibcmpd1070],-0.124 (inactive)
9,O=c1[nH]c(=O)n(C2C[C@@H](O)[C@@H](CO)O2)cc1F (some centres not stated) [euspeclibcmpd516],1.56 (inactive)
10,CCCCCCOC(=O)N=C(N)c1ccc(NCc2nc3cc(C(=O)N(CCC(=O)OCC)c4ccccn4)ccc3n2C)cc1 [euspeclibcmpd2169],0.57 (inactive)
11,OC[C@H]1O[C@H](OC[C@H]2O[C@@H](O)[C@H](O)[C@@H](O)[C@@H]2O)[C@H](O)[C@@H](O)[C@H]1O [euspeclibcmpd1651],-0.055 (inactive)
12,COc1ccc2c(c1)c(CC(=O)OC/C=C/Cl)c(C)n2C(=O)c1ccc(Cl)cc1,0.367 (inactive)
13,CC(CN(C)C)CN1c2ccccc2Sc2ccccc21 (configuration not stated) [euspeclibcmpd308],-0.246 (inactive)
14,CCCCCCCCCCCCCCC(C(=O)OC)C(O)(CC(=O)OC)C(=O)OC (configuration not stated) [euspeclibcmpd2214],-0.435 (inactive)
15,N[C@@H]1CCCC[C@H]1N [euspeclibcmpd2386],1.79 (inactive)
16,O=C(O)C1CC(=O)C(O)C(O)C1 (stereo not drawn) [euspeclibcmpd2407],-0.321 (inactive)
17,CC[C@H]1OC(=O)C[C@@H](O)[C@H](C)[C@@H](O[C@@H]2O[C@H](C)[C@@H](O[C@H]3C[C@@](C)(O)[C@@H](O)[C@H](C)O3)[C@H](N(C)C)[C@H]2O)[C@@H](CC=O)CC(C)C(=O)/C=C/C(C)=C/C1CO[C@@H]1O[C@H](C)[C@@H](O)[C@@H](OC)[C@H]1OC (stereo partly drawn) [euspeclibcmpd742],-0.617 (inactive)
18,COc1c(CC(=O)c2cc3c(cc2O)OC(C)(C)C(O)C3)ccc2c1C=CC(C)(C)O2 (configuration not stated) [euspeclibcmpd1608],7.77 (active)
19,CC1(C)OC2CC3C4CC(F)=C5CC(=O)CCC5(C)C4C(O)CC3(C)C2(C(=O)CO)O1 (stereo not drawn) [euspeclibcmpd1953],-0.815 (inactive)
20,O=C1OCCN1/N=C/c1ccc([N+](=O)[O-])o1 [euspeclibcmpd134],2.95 (active)
21,COc1ccc(-c2coc3cc(O)ccc3c2=O)c(OC)c1 [euspeclibcmpd1838],1.83 (inactive)
22,COc1ccc(-c2cc(C(F)F)nn2-c2ccc(S(N)(=O)=O)cc2)cc1F [euspeclibcmpd724],0.694 (inactive)
23,COc1c(C/C=C(\C)CCC(=O)OCCN2CCOCC2)c(O)c2c(O)occ2c1C [euspeclibcmpd688],5.22 (active)
24,C1CNCCN1 [euspeclibcmpd2044],5.44 (active)
25,COC(=O)C(c1ccccc1Cl)N1CCc2sccc2C1 (configuration not stated) [euspeclibcmpd599],-0.316 (inactive)
26,OC[C@@H](O)[C@@H](O[C@@H]1O[C@H](CO)[C@H](O)[C@H](O)[C@H]1O)[C@H](O)[C@@H](O)CO [euspeclibcmpd2389],-0.142 (inactive)
27,CC1(C)O[C@@H]2[C@@H](CO[C@@]3(COS(N)(=O)=O)OC(C)(C)O[C@@H]23)O1 [euspeclibcmpd870],0.206 (inactive)
